Consider 14 compounds from PubChem BioAssay.

Each structure is given as a SMILES string. The source made the active and inactive calls.

Assay [1] is described as follows: A549 cell viability effects, profiling panel, calcein-AM fluorescence, 48 h, basal (AID 1162). To be noted: higher = more signal.
Assay [2] in a line: adipocyte viability effects, profiling panel, cell-based, 3T3-L1 adipocytes, calcein-AM fluorescence, 48 h, basal (AID 1163). The following applies: 3T3-L1 adipocytes viability, higher = more signal.
Assay [3] in a line: HepG2 cell viability effects, profiling panel, calcein-AM fluorescence, 48 h, basal (AID 1164). To be noted: higher = more signal.
The nature of assay [4]: MM1S cell viability effects, profiling panel, calcein-AM fluorescence, 48 h, basal (AID 1165).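 Further: viability of MM1S multiple myeloma cells under basal unstimulated conditions.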 The following applies: higher = more signal.
Assay [5] in a line: basal RPMI8226 viability, no added stimulus, profiling panel, cell-based, calcein-AM fluorescence, 48 h, PK04 Diversity Set (AID 1166).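 Further: cells grown under basal conditions without added stimulus.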 The following applies: RPMI8226 myeloma viability, higher = more signal.
A short description of assay [6]: basal HepG2 mitochondrial membrane potential changes, profiling panel, cell-based, JC-1 fluorescence, 24 h, 100 nL compound (AID 1167). The following applies: higher = more signal.
The nature of assay [7]: basal 3T3-L1 adipocyte mitochondrial potential changes, profiling panel, cell-based, JC-1 fluorescence, 3T3-L1 adipocytes, 24 h, 100 nL compound (AID 1168). To be noted: JC-1 mitochondrial fluorescence, higher = more signal, called active from +8 up or from −8 down.
A short description of assay [8]: basal RPMI8226 mitochondrial membrane potential changes, profiling panel, cell-based, JC-1 fluorescence, 24 h, 100 nL compound (AID 1169). The following applies: RPMI8226 myeloma, JC-1 mitochondrial potential fluorescence, higher = more signal.
The nature of assay [9]: basal MM1S mitochondrial membrane potential changes, profiling panel, cell-based, JC-1 fluorescence, 24 h, 100 nL compound (AID 1170). To be noted: higher = more signal.
Assay [10] in a line: A549 lung cancer cell viability effects, profiling panel, resazurin fluorescence, 24 h, PK04 Diversity Set (AID 1171). To be noted: higher = more signal, called active from +8 up or from −8 down. (The colour change of resazurin is a common sign of viable cells or microbes.)
Further: test concentration not given here.

`C=CCC(OC(C)=O)[C@@H]1[C@@H](N(Cc2ccc(-c3ccccc3)cc2)C(=O)Cc2ccc(F)cc2)c2cc(OCCCO)ccc2N1C(=O)c1ccc2ccccc2c1` (stereo not given in full): the z-score in [1] is 0.444; in assay [2], 0.0021; in assay [3] it was 0.278; in assay [4], -0.895; in assay [5], -0.344; in assay [6], 1.61. The z-score in [7] is -0.413 (inactive); in assay [8], -0.192; in assay [9] it was 0.769; in [10], 0.799 (inactive).
As for `CCOC(=O)C[C@H]1[C@H](OC(=O)c2cc3ccccc3oc2=O)[C@@H](NC(=O)CC(C)C)c2cc(OCCCO)ccc2N1C(=O)c1ccccc1`, the z-score in [1] is -0.276; in assay [2], 1.52; in assay [3] it was 0.314; in [4], 0.117; in assay [5] it was -0.0793; in assay [6] it was 1.14. The z-score in [7] was 0.9 (inactive); in [8], -0.882; in assay [9], 0.915; in [10] it was -1.33 (inactive).
On to `C[N+](C)(C)CCCC[C@@H]1NC(=O)[C@H]2C[C@@H](C(=O)NCCCCCCNC(=O)CS)[C@@H](c3ccc(O)cc3)N2C1=O`, for which the z-score in [1] was -0.293; in assay [2] it was -0.267; in assay [3], -0.838; in [4] it was -0.414; in assay [5], 0.498; in assay [6], -1.66. Further, the z-score in assay [7] was -0.564 (inactive); in [8], 0.164; in assay [9], -0.0762; in assay [10] it was -0.657 (inactive).
For `O=C(CS)NCCCCCNC(=O)[C@H]1C[C@H]2C(=O)NCC(=O)N2[C@H]1c1cccc(OCCO)c1`, the z-score was 0.54 in assay [1]; 0.0451 in [2]; -0.203 in [3]; 0.304 in assay [4]; 0.111 in [5]; -0.342 in [6]. In addition, the z-score was -0.0834 (inactive) in assay [7], 0.127 in [8], 0.112 in assay [9] and 0.768 (inactive) in assay [10].
For `C=C(C)[C@@H]1CC=C(C(O)C2C=CC3C(=O)NC(=O)C3N2Nc2ccc(Cl)cc2Cl)CC1` (stereo not given in full), the z-score in assay [1] was -3.8; in assay [2] it was 0.641; in assay [3] it was -3.88; in [4], -3.71; in assay [5], -3.89; in assay [6], -3.7. Also, the z-score in assay [7] is -0.432 (inactive); in [8] it was -0.934; in [9], -0.944; in assay [10], -2.76 (inactive).
For `O=C1O[C@@H](c2ccccc2)[C@@H](c2ccccc2)N2[C@@H](c3ccccc3OCCO)[C@]3(C(=O)Nc4ccccc43)[C@@H](C(=O)O)[C@H]12`, the z-score in [1] is -0.796; in [2] it was 0.266; in [3] it was 0.045; in assay [4], -2.64; in [5], 0.0803; in assay [6], 0.249. Besides, the z-score in [7] is -0.742 (inactive); in assay [8] it was 0.649; in [9], 0.554; in [10] it was 0.362 (inactive).
Take `CC(C)N1CC=CC23O[C@@H]4C=CCOC(=O)[C@@H]4[C@H]2C(=O)N(CCCCCO)[C@@H]3C1=O` (stereo not given in full): the z-score in [1] is 0.522; in [2] it was 1.45; in [3], -1.25; in assay [4] it was 1.01; in assay [5], 0.512; in [6], -0.448. Also, the z-score in assay [7] was -0.709 (inactive); in [8], 0.565; in [9], -0.41; in assay [10], 0.0829 (inactive).
As to `C=CC1c2cc(O)c(OC)cc2CCN1Cc1cccc(OC(F)(F)F)c1` (stereo not given), the z-score in assay [1] is -1.97; in [2], 0.566; in assay [3] it was -3.19; in assay [4], -3.18; in [5] it was -2.2; in assay [6] it was -2.6. Further, the z-score was -0.604 (inactive) in [7], -0.752 in [8], -1.85 in [9] and -0.821 (inactive) in [10].
Turning to `CC1CC/C=C\[C@H]2OC34C=CCN(c5ccc6ccccc6c5)C(=O)[C@H]3N(CCO)C(=O)[C@@H]4C2C(=O)O1` (stereo not given in full), the z-score in assay [1] was -0.099; in assay [2], 0.428; in assay [3] it was -0.303; in assay [4], 1.01; in assay [5], -0.36; in assay [6], -0.438. In addition, the z-score in assay [7] was -0.55 (inactive); in assay [8], -0.0138; in [9], 1.19; in [10], -0.573 (inactive).
Turning to `O=C1OCC=C[C@H]2OC34C=CCN(CCN5CCOCC5)C(=O)[C@H]3N(CCO)C(=O)[C@@H]4[C@@H]12` (stereo not given in full), the z-score was -0.157 in [1]; 0.196 in assay [2]; 0.804 in assay [3]; -0.635 in assay [4]; -0.253 in assay [5]; -0.464 in assay [6]. In addition, the z-score in assay [7] is 0.00617 (inactive); in assay [8] it was -0.299; in assay [9] it was 0.292; in [10] it was -0.124 (inactive).
As to `[N-]=[N+]=NCc1ccccc1[C@@H]1OC(c2ccc(OCCCO)cc2)=N[C@]1(CCS(=O)(=O)c1ccccc1)C(N)=O`, the z-score is 0.338 in assay [1]; -0.676 in [2]; 0.834 in assay [3]; 0.369 in assay [4]; 0.102 in assay [5]; -1.67 in [6]. For the same compound, the z-score was -0.0551 (inactive) in assay [7], -0.875 in [8], -1.16 in assay [9] and -0.174 (inactive) in [10].
For `CN(C)CCCCNC(=O)[C@@H]1C[C@@H]2C(=O)N[C@@H](CCCCN)C(=O)N2[C@@H]1c1ccc(O)cc1`, the z-score in assay [1] was 0.48; in assay [2], -1.51; in assay [3], 0.377; in assay [4], -0.388; in assay [5] it was 0.473; in [6], -1.58. Further, the z-score in [7] is 0.627 (inactive); in assay [8], -0.836; in assay [9] it was -1.29; in [10], 0.0719 (inactive).
Consider `COCCOC(=O)N1C(=O)[C@@]2(c3ccccc31)[C@H](c1ccc(OCCO)cc1)N1[C@H](c3ccccc3)[C@H](c3ccccc3)OC(=O)[C@H]1[C@@H]2C(=O)N1CCc2cc(OC)c(OC)cc2C1`, for which the z-score in [1] is 0.114; in [2], 1.09; in assay [3], 1.37; in [4], 0.175; in assay [5], -0.0296; in assay [6], 0.39. Moreover, the z-score was 3.06 (inactive) in assay [7], -0.749 in assay [8], -1.53 in assay [9] and -0.247 (inactive) in [10].
Regarding `Cc1c(NC(=O)/C(C#N)=C/c2cccc([N+](=O)[O-])c2)c(=O)n(-c2ccccc2)n1C`, the z-score in assay [1] is 4.01; in assay [2], 1.31; in assay [3], 0.461; in assay [4], 0.943; in [5], 2.4; in [6] it was 0.69. Further, the z-score in assay [7] was -1.08 (inactive); in assay [8] it was -0.122; in [9], -0.054; in assay [10], -0.133 (inactive).
